Experimental findings from PubChem BioAssay AID588335 (The Scripps Research Institute Molecular Screening Center, 2011) are described below.

The campaign covered roughly 360,000 compounds. About 4,500 (1.2%) were called active. Rule as the data show it: active = inhibition above about 30%; inactive = the rest. Shown is part of a subset that was picked to be rich in actives.

A short description of the assay: GDH-TPI coupling enzyme inhibitors, primary screen, artefact control for M. tuberculosis FBA inhibitor project, biochemical, absorbance, full deck (AID 588335).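 Also: 0% = DMSO wells and 100% = wells lacking the enzyme.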 The settings on record: GDH-TPI coupled enzyme counterscreen, NADH absorbance; at 4.8 µM; hits give high values.
What is called inhibition is the change of the read-out against control, counted positive when it falls. As to `O=C(OCC(=O)N1CCCCCC1)c1cnc(Cl)c(Cl)c1`, the inhibition is -4.78% (inactive).

On to `Cc1cc(/C=N/Nc2ccc([N+](=O)[O-])cn2)c(C)n1-c1cccc(C(=O)O)c1`, for which the inhibition was 38% (active). Regarding `COc1cccc(NC(=O)CCc2nnc3ccc(N4CCC(C)CC4)nn23)c1`, the inhibition was 3.45% (inactive). To `NS(=O)(=O)c1ccc(NC(=O)COC(=O)CCc2c[nH]c3ccccc23)cc1` belongs 4.09% (inactive); to `Cc1c(/C=N/N2C(=O)C3C4C=CC(C4)C3C2=O)c2ccccc2n1C` (centres undefined), 21.5% (inactive). As for `COC(=O)Cn1c(O)c(N=NC(=O)OC)c2ccccc21`, the figure is 31.6% (active); as for `Cc1ccc(C(=O)O)cc1N1C(=O)CCCC1=O`, 2.24% (inactive); as for `COc1ccc(C(=O)CCC(=O)Nc2cccnc2)c(OC)c1`, -6.9% (inactive). Take `CN1C(c2ccc(F)cc2)=CS/C1=C(/C#N)c1nnc2n1-c1ccccc1SC2`: the inhibition was 18.8% (inactive). As for `Cc1ccccc1N1CC(C(=O)Nc2ccc3c(c2)OCO3)CC1=O` (centres undefined), the figure is 7.55% (inactive). For the compound `Cn1c(=O)cc(OCC(=O)N2CCN(c3ccccc3F)CC2)c2ccccc21`, the inhibition was 2.59% (inactive).

In the case of `COc1ccc(/C=C/C(=O)Nc2ccc(C34CC5CC(CC(O)(C5)C3)C4)cc2)cc1OC`, the inhibition was 31% (active). For the compound `Cc1cccc(NS(=O)(=O)c2ccc(-c3cnc(C4CC4)o3)cc2)c1`, the inhibition was -5.68% (inactive). In the case of `COCCCn1c(SCc2cccc(OC)c2)nc2cc(OC)c(OC)cc2c1=N`, the inhibition was -0.63% (inactive).

As to `CCOCCCNC(=O)C(NC(=O)c1ccc(=O)[nH]c1)c1ccc(Cl)cc1` (centres undefined), the inhibition was 14.7% (inactive). Turning to `COc1ccc(C(=O)N/N=C2\CCS(=O)(=O)c3ccc(F)cc32)cc1OC`, the inhibition is 32.9% (active). As to `O=C(COC(=O)c1ccccc1C(=O)c1ccccc1)c1ccco1`, the inhibition was -5.13% (inactive). On to `COc1ccccc1-c1cnn2c(N3CCOCC3)cc(C)nc12`, for which the inhibition was 8.82% (inactive). For `COc1ccc(-c2noc(C(C)NS(=O)(=O)c3ccc(NC(C)=O)cc3)n2)cc1` (centres undefined), the inhibition is -8.81% (inactive). As for `CC1(C(=O)Nc2ccccc2Br)CCN1C(=O)CC1CC1` (centres undefined), the inhibition was -0.89% (inactive). As for `O=C1c2ccccc2-c2ccccc2NC1O` (centres undefined), the inhibition was -4.42% (inactive). On to `COc1ccc(/C=C/C(=O)OCC(=O)NC2CCCCCC2)cc1OC`, for which the inhibition is 27.3% (inactive). For the compound `Cc1cc(-c2ccccc2)nc(N2CCC(C(=O)NC34CC5CC(CC(C5)C3)C4)CC2)n1`, the inhibition is -1.41% (inactive). For `COc1ccc(C=C2CCC3C(CCCC34OCCO4)C2=O)cc1` (centres undefined), the inhibition is 25.5% (inactive).
